{"source": "PubChem BioAssay (NCATS)", "note": "Inconclusive results are not listed. Activity calls are given as the source filed them. Calls follow the shape of the dose curve; as a rule, active = well fitted cell-killing curve with a large enough effect; inconclusive = small, poorly fitted or top-dose-only effect; inactive = flat fitted curve, though single readings scatter.", "data": [{"assay": "Cell Viability - LYMP1-002 - Assay at 40 hr (AID 994);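 also: 0% = DMSO only and full inhibition = 92 µM tetraoctylammonium bromide; nearly all actives have a fitted effect of over 60% in size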", "conditions": "LYMP1-002 lymphoblastoid cell viability; series mostly up to 92.2 µM; viability change, negative = cytotoxic: at the top concentration", "source_text": "NIH Chemical Genomics Center [NCGC]\nNIH Molecular Libraries Screening Centers Network [MLSCN]\nNational Institutes of Environmental Health Sciences [NIEHS]\nNational Toxicology Program [NTP]\nWe have developed a 1536-well cell-based assay for quantitative high throughput screening (qHTS) against a number of cell lines to determine in vitro cytotoxicity of small molecules. This particular assay uses a human lymphoblastoid cell line (LYMP1-002) purchased from Coriell Institute for Medical Research.\nNCGC Assay Protocol Summary:\nThe CellTiter-Glo luminescent cell viability assay (Promega) is a homogeneous method to measure the number of viable cells in culture. The end point readout of this assay is based on quantitation of intracellular ATP, an indicator of metabolic activity, using the luciferase reaction. Luciferase catalyzes the oxidation of beetle Luciferin to oxyluciferin and light in the presence of ATP. The luminescent signal is proportional to amount of ATP present.\nUsing the CellTiter-Glo luminescent cell viability assay, the amount of cellular ATP was measured in the lymphoblastoid cell line with complete culture medium following compound treatment for 40 hours. The assay was performed in opaque white Kalypsys 1536-well plates. In the screen, tetraoctylammonium bromide was used as positive control. Library compounds were measured for their ability to cause acute toxicity in the cell line, as reflected by a decrease in intracellular ATP levels, in a concentration-dependent manner. […] AC50 values were determined from concentration-response data modeled with the standard Hill equation.\nqHTS protocol for CellTiter Glo lymphoblastoid cellular assay\n[Step] [Parameter] [Value] [Description]\n1. Reagent; 5 uL; 2500 lymphoblastoid cells/well\n2. Time; 5 hr; 37 C incubation\n4. Controls; 23 nL; Tetraoctylammonium bromide 6.4pM to 92 uM\n5. Time; 40 hr; 37 C incubation\n6. Reagent; 5 uL; CellTiter Glo reagent\n7. Time; 30 min; Room Temperature\n8. Detection; Luminescence; Viewlux plate reader\nKeywords: cell viability, cytotoxicity, lymphoblastoid cell line, luminescence, NTPHTS, NTPHTS_NCGC, NIEHS, DSSTox, MLSMR, MLSCN, NIH Roadmap, qHTS, NCGC", "values": [{"smiles": "S=C([S-])NCCNC(=S)[S-].[Zn+2]", "viability change, negative = cytotoxic": "-3.62% (inactive)"}, {"smiles": "Cc1ccc(C)cc1", "viability change, negative = cytotoxic": "4.28% (inactive)"}, {"smiles": "c1ccsc1", "viability change, negative = cytotoxic": "-5.89% (inactive)"}, {"smiles": "CC(C)Cc1nccs1", "viability change, negative = cytotoxic": "2.54% (inactive)"}, {"smiles": "CNC(=O)N(c1ccccc1)c1ccccc1", "viability change, negative = cytotoxic": "-1.06% (inactive)"}, {"smiles": "NC(=S)NNC(N)=S", "viability change, negative = cytotoxic": "2.32% (inactive)"}, {"smiles": "CCC(O)C(C)(C)C", "note": "(stereo not given)", "viability change, negative = cytotoxic": "-10.2% (inactive)"}, {"smiles": "CCCCCCCN", "viability change, negative = cytotoxic": "-5.79% (inactive)"}, {"smiles": "C=Cc1ccc(C=C)cc1", "viability change, negative = cytotoxic": "9.79% (inactive)"}, {"smiles": "CCCCOCCOCCOCCCC", "viability change, negative = cytotoxic": "1.65% (inactive)"}, {"smiles": "BrC/C=C/CBr", "viability change, negative = cytotoxic": "-7.57% (inactive)"}, {"smiles": "CCN(C(=O)N(CC)c1ccccc1)c1ccccc1", "viability change, negative = cytotoxic": "-6.71% (inactive)"}, {"smiles": "CC(C)(c1cc(Br)c(OCC(Br)CBr)c(Br)c1)c1cc(Br)c(OCC(Br)CBr)c(Br)c1", "note": "(stereo not given)", "viability change, negative = cytotoxic": "-2.4% (inactive)"}, {"smiles": "CCCCCCCCCCCCOCC1CO1", "note": "(stereo not given)", "viability change, negative = cytotoxic": "-10.8% (inactive)"}, {"smiles": "O=P(O)(OCc1ccccc1)OCc1ccccc1", "viability change, negative = cytotoxic": "-10.4% (inactive)"}, {"smiles": "Cc1cccc2cccnc12", "viability change, negative = cytotoxic": "-1.38% (inactive)"}, {"smiles": "CC(C)(C)c1ccc(OCC2CO2)cc1", "note": "(stereo not given)", "viability change, negative = cytotoxic": "-1.19% (inactive)"}, {"smiles": "Cc1ccc(C(C)(C)C)cc1", "viability change, negative = cytotoxic": "1.19% (inactive)"}, {"smiles": "Cc1ccccc1C(=O)O", "viability change, negative = cytotoxic": "-1.92% (inactive)"}, {"smiles": "COc1ccccc1[N+](=O)[O-]", "viability change, negative = cytotoxic": "-2.93% (inactive)"}, {"smiles": "COc1ccc(OC)cc1", "viability change, negative = cytotoxic": "5.4% (inactive)"}, {"smiles": "Cc1cccc(C(=O)O)c1", "viability change, negative = cytotoxic": "4.1% (inactive)"}, {"smiles": "Nc1cc(Cl)c(N)c(Cl)c1", "viability change, negative = cytotoxic": "-12.5% (inactive)"}, {"smiles": "O=C(O)c1ccc(Cl)c(Cl)c1", "viability change, negative = cytotoxic": "-1.43% (inactive)"}, {"smiles": "C[C@@H]1O[C@@H](O[C@@H]2[C@@H](O)[C@H](OCCc3ccc(O)c(O)c3)O[C@H](CO[C@@H]3O[C@H](CO)[C@@H](O)[C@H](O)[C@H]3O)[C@H]2OC(=O)/C=C/c2ccc(O)c(O)c2)[C@H](O)[C@H](O)[C@H]1O", "viability change, negative = cytotoxic": "-1.81% (inactive)"}, {"smiles": "O=C1CCC(=O)O1", "viability change, negative = cytotoxic": "-1.89% (inactive)"}, {"smiles": "Cc1ccccc1Br", "viability change, negative = cytotoxic": "-0.626% (inactive)"}, {"smiles": "O=[N+]([O-])c1ccc(NCCO)c(OCCO)c1", "viability change, negative = cytotoxic": "-2.79% (inactive)"}, {"smiles": "C=CCCCC", "viability change, negative = cytotoxic": "3.39% (inactive)"}, {"smiles": "CC/C(C)=N/O", "viability change, negative = cytotoxic": "-4.27% (inactive)"}, {"smiles": "COC(=O)CS", "viability change, negative = cytotoxic": "-3.79% (inactive)"}, {"smiles": "CCOc1ccc(NC(C)=O)cc1N", "viability change, negative = cytotoxic": "-0.282% (inactive)"}, {"smiles": "NCCCCCCN", "viability change, negative = cytotoxic": "-4.71% (inactive)"}, {"smiles": "O=C1CCCCC1", "viability change, negative = cytotoxic": "-7.85% (inactive)"}, {"smiles": "Cc1ccc(C)c([N+](=O)[O-])c1", "viability change, negative = cytotoxic": "-7.45% (inactive)"}, {"smiles": "Fc1ccccc1", "viability change, negative = cytotoxic": "-1.9% (inactive)"}, {"smiles": "O=C1OC(=O)c2c(Cl)c(Cl)c(Cl)c(Cl)c21", "viability change, negative = cytotoxic": "-4% (inactive)"}, {"smiles": "CCOc1cccc(N)c1", "viability change, negative = cytotoxic": "-9.14% (inactive)"}, {"smiles": "CCN(CC)c1cccc(O)c1", "viability change, negative = cytotoxic": "-2.23% (inactive)"}, {"smiles": "CCCCCCO", "viability change, negative = cytotoxic": "-2.62% (inactive)"}]}]}
